Results on 102 molecules are retold here after PubChem BioAssay AID485353 (National Center for Advancing Translational Sciences (NCATS), 2010).

Hit rate of the full screen: of about 330,000 compounds, about 610 (0.18%) were called active. Where a call stands in place of a potency, no number is given. Another 2% or so got no clear call; they are omitted. Calls come from the whole dose curve. The full list was thinned out, with actives kept by preference.
Potency is the fitted concentration of half-maximal effect.

A short description of the assay: qHTS of Yeast-based Assay for SARS-CoV PLP. Note: nearly all actives have a fitted effect of over 55% in size. As to conditions: S. cerevisiae expressing SARS-CoV PLpro; Potency: growth rescue; series mostly up to 32.9 µM.
In the case of `CN(C)C(=O)N1CCNCC1`, the Potency result is “inactive”.

Take `O=C(CN1C(=O)/C(=C\c2ccc(C(F)(F)F)cc2)Sc2ccccc21)NCc1ccco1`: the Potency is 12.6 µM (active).

On to `Cn1c(SCC(=O)NC2CCCCC2)nnc1-c1cc2ccccc2o1`, for which the Potency was 10 µM (active).

As to `Cc1cc(OCCOc2cccc3cccnc23)c(C)cc1Cl`, the Potency entry is “inactive”.

As to `Cc1sc(NC(=O)C2=COCCO2)c(C#N)c1C`, the Potency entry was “inactive”.

On to `Cc1[nH]n(-c2ccccc2)c(=O)c1/C=N/NC(=O)c1ccoc1C`, for which the Potency is 2.51 µM (active).

With `COc1cccc(NC(=S)NC(=O)c2c(Cl)c(C)nn2C)c1`, the Potency result was “inactive”.

`Cc1cc2ccccn2c1C(=O)c1cccc(S(=O)(=O)N2CCOCC2)c1`: the Potency result was “inactive”.

For `Cc1ccc(-n2[nH]c(C)c(/C=N/NC(=O)c3cccc([N+](=O)[O-])c3)c2=O)cc1C`, the Potency was 1.26 µM (active).

With `CCC1CCCCN1C(=O)CSc1nc2c(c(=O)n1C)SC(C)C2` (configuration not stated), the Potency result is “inactive”.

As for `COc1ccc(NC(=O)C(NC(C)=O)C(=O)NCc2ccccc2Cl)cc1` (configuration not stated), the Potency result is “inactive”.

As for `O=C(OCc1cn(-c2ccc(Cl)c(Cl)c2)nn1)c1ccccc1Cl`, the Potency result is “inactive”.

For the molecule `O=C(NC1CCN(C(=S)NCc2ccco2)CC1)c1ccc(F)cc1`, the Potency result is “inactive”.

For `COc1ccc(CNC(=O)c2c[nH]c3c(OC)cc(OC)cc3c2=O)cc1`, the Potency entry is “inactive”.

In the case of `COC(=O)C[n+]1cccc2ccccc21`, the Potency result is “inactive”.

With `CCC(C)NC(=O)C1CCCN(C(=O)NC2CCCCC2)C1` (configuration not stated), the Potency entry was “inactive”.

`COc1cccc(NC(=O)CN(C)C(C)C(=O)Nc2ccc(C#N)cc2)c1` (configuration not stated): the Potency result is “inactive”.

Regarding `O=C(CCl)N(Cc1cccc([N+](=O)[O-])c1)c1cccc(Cl)c1`, the Potency result was “inactive”.

On to `COc1ccc(CCN2CC(C(=O)NCCN3CCNC3=O)CCC2=O)cc1` (configuration not stated), for which the Potency result is “inactive”.

With `CCCCNc1nc2ccccc2nc1NS(=O)(=O)c1cccs1`, the Potency result was “inactive”.

As to `CCCCc1ccc(NC(=O)CN2C(=O)NC(Cc3ccccc3)C2=O)cc1` (configuration not stated), the Potency result is “inactive”.

For `COc1ccc(/C=N/NC(=O)c2ccncc2)cc1CN1CCCc2ccccc21`, the Potency entry was “inactive”.

For the molecule `Cc1cccc(N2O[C@H]3C=CC2CCCC3)n1`, the Potency result is “inactive”.

For the molecule `O=c1oc2ccccc2cc1-c1cn(-c2ccccc2)c(=S)[nH]1`, the Potency result is “inactive”.

As to `COc1ccc2cc(-c3[nH]ncc3CNCCn3nc(C)cc3C)ccc2c1`, the Potency entry was “inactive”.

Take `C=CCn1c(C23CC4CC(CC(C4)C2)C3)n[nH]c1=S`: the Potency was 11.2 µM (active).

For the molecule `O=C(CN1C(=O)NC2(CCCCCCC2)C1=O)NCc1ccc(F)cc1`, the Potency entry is “inactive”.

For `c1ccc2cc3c(NCCN4CCOCC4)ccnc3cc2c1`, the Potency result is “inactive”.

For the molecule `O=C(Oc1cccc(N2C(=O)C3C4c5ccccc5C(c5ccccc54)C3C2=O)c1)c1ccco1` (configuration not stated), the Potency entry was “inactive”.

For the molecule `COC(=O)c1ccc(C(NC(=O)OCc2ccccc2)/C(C)=C/[C@@H](C)C(=O)NCc2ccc(OC)c(OC)c2)cc1` (some centres not stated), the Potency entry is “inactive”.

Regarding `CC12CCC(C(=O)N(NC(=O)c3ccccc3O)C1=O)C2(C)C` (configuration not stated), the Potency was 2.82 µM (active).

For `O=c1c(Cl)c(NCc2ccc(F)cc2Cl)cnn1C12CC3CC(CC(C3)C1)C2`, the Potency entry is “inactive”.

Take `CCC(=O)Nc1nc(OC)cc(OC)n1`: the Potency entry was “inactive”.

For `COc1ccc(CNC(=O)C(=O)NCC2OCCN2C(=O)c2ccc(OC)cc2)cc1` (configuration not stated), the Potency result is “inactive”.

For `O=C(NN1C(=O)C2C(C1=O)C1C=CC2C12CC2)c1ccccc1Cl` (configuration not stated), the Potency entry was “inactive”.

`CCOC(=O)N1CCN(C(c2cccnc2)c2ccc3cccnc3c2O)CC1` (configuration not stated): the Potency was 11.2 µM (active).

Regarding `CC(C)/C=N/NC(=O)c1cc(Br)ccc1O`, the Potency was 10 µM (active).

Regarding `O=C(CCN1C(=O)C2C3C=CC(C3)C2C1=O)Oc1ccc2ccccc2c1` (configuration not stated), the Potency result was “inactive”.

Regarding `C/C(=N\NC(=O)c1ccoc1C)c1ccccc1O`, the Potency entry is “inactive”.

On to `CCN(CC)S(=O)(=O)c1ccc2nc(CSc3nnnn3-c3ccc(O)cc3)[nH]c2c1`, for which the Potency entry is “inactive”.

Regarding `O=S(=O)([N-]c1nc2ccccc2nc1-[n+]1ccc(Cc2ccccc2)cc1)c1ccc(Br)s1`, the Potency result was “inactive”.

Take `CC(=O)c1cn(CCCCCCCCCCn2cc(C(C)=O)c(=O)[nH]c2=O)c(=O)[nH]c1=O`: the Potency result was “inactive”.

In the case of `CCCCOC(=O)CNc1nnc(SCC(=O)OCC)[nH]c1=O`, the Potency entry was “inactive”.

Take `CCn1c(=O)c(=O)n(CC)c2cc(N3CCCCC3)c(NC(=O)c3ccc(Cl)cc3)cc21`: the Potency entry is “inactive”.

As for `COc1ccc(C2N=C(N)N=C(N)N2c2ccccc2)cc1OC` (configuration not stated), the Potency result is “inactive”.

As for `CCOc1c(Nc2cccc(Cl)c2)c(=O)c1=O`, the Potency entry was “inactive”.

Regarding `Nc1ccc(Nc2cc(O)c3ncccc3c2)cc1`, the Potency entry was “inactive”.

Turning to `CC1(C)CN=C(N2CCN(c3ncnc4sc5c(c34)CCCC5)CC2)S1`, the Potency entry was “inactive”.

For the molecule `CN(C(=O)CN1C(=O)NC(C)(CCc2ccccc2)C1=O)c1ccccc1` (configuration not stated), the Potency result is “inactive”.

On to `CC(C)=C1C2CCC1C1C(=O)N(NC(=O)c3ccco3)C(=O)C21` (configuration not stated), for which the Potency is 2.82 µM (active).

For `CSc1nsc(SCC(=O)Nc2cc(C(=O)O)ccc2C)n1`, the Potency entry was “inactive”.

Regarding `Cc1nc(-c2ccccc2)sc1C(=O)/C=C/N(C)C`, the Potency entry was “inactive”.

As to `Cc1ccccc1OCc1nnc(SCC(=O)N2c3ccccc3Sc3ccc(Cl)cc32)o1`, the Potency entry is “inactive”.

On to `Cc1nc2c(C(=O)NCc3cccs3)cnn2c(C)c1Cc1ccc(F)cc1`, for which the Potency result is “inactive”.

Turning to `CCOC(=O)[C@@H]1[C@H]2COc3cc(OC)ccc3[C@H]2N2C(=O)N(c3ccc(F)cc3)C(=O)[C@]12C`, the Potency entry is “inactive”.

For `CC(=O)NC(c1cccs1)c1cc(Br)c2cccnc2c1O` (configuration not stated), the Potency result is “inactive”.

`COc1ccc(NC(=O)C(=O)NCC(c2ccco2)N2CCc3ccccc3C2)cc1` (configuration not stated): the Potency result is “inactive”.

In the case of `Cc1cccc(N=C2NC(=O)/C(=C/c3cn(C)c4ccccc34)S2)c1`, the Potency was 15.8 µM (active).

For the molecule `COc1ccc(Br)cc1/C=N/NC(=O)c1cccc(S(=O)(=O)N2CCOCC2)c1`, the Potency result is “inactive”.

For `CCOC(=O)C1CCN(S(=O)(=O)c2c(C)noc2C)CC1`, the Potency entry is “inactive”.

As to `COc1cccc(/C=N/NC(=O)c2[nH]nc3c2CCc2ccccc2-3)c1O`, the Potency was 6.31 µM (active).

Turning to `CC(=O)N1N=C(c2ccncc2)OC1(Cc1ccccc1)Cc1ccccc1`, the Potency result was “inactive”.

Take `CC1(C)Cc2nc3sc4c(SCC(=O)NC(c5ccccc5)c5ccccc5)ncnc4c3cc2CO1`: the Potency result was “inactive”.

Take `Cc1cc(NC(=O)CS(=O)(=O)c2cn(C)c3ccccc23)no1`: the Potency result is “inactive”.

With `O=C(NCCCn1ccnc1)C(=O)NCC1OCCN1S(=O)(=O)c1cc(F)ccc1F` (configuration not stated), the Potency entry is “inactive”.

As for `CCCCOc1ccc(NC(=O)[C@@H]2CCCN2C(=O)C2CCN(S(=O)(=O)c3ccc(C)cc3)CC2)cc1`, the Potency entry is “inactive”.

For the molecule `Cc1ccc(C(=O)COC(=O)CCN2C(=O)C3C4CCC(C4)C3C2=O)cc1C` (configuration not stated), the Potency entry was “inactive”.

For the molecule `Nc1ccccc1SC(C[N+](=O)[O-])c1ccccc1` (configuration not stated), the Potency result is “inactive”.

As for `COc1cc(/C=N/NC(=O)c2ccoc2C)ccc1OCCN1CCCCC1`, the Potency entry is “inactive”.

Take `O=C(NCCCCCCCCCNC(=O)C(F)(F)F)C(F)(F)F`: the Potency entry is “inactive”.

For the molecule `COC(=O)c1scc(C)c1NC(=O)CSc1ccc(Cl)cc1`, the Potency is 0.708 µM (active).

Consider `CCCCCOc1ccc(/C=C/C(=O)NCCc2nc3ccccc3[nH]2)cc1OC`, for which the Potency entry was “inactive”.

Regarding `O=C(Cn1cc(/C=N/NC(=O)c2cccc(C(F)(F)F)c2)c2ccccc21)Nc1ccc(F)cc1`, the Potency entry is “inactive”.

For the molecule `COc1ccc(NC(=O)CCS(=O)(=O)c2cc3c(cc2Cl)NC(=O)CO3)cc1OC`, the Potency is 10 µM (active).

On to `COC(=O)C1(C)NC(c2ccc(C)cc2)C2C(=O)N(c3ccc(F)cc3)C(=O)C21` (configuration not stated), for which the Potency result was “inactive”.

In the case of `COC(=O)CCc1sc(Nc2ccc(Br)cc2)nc1-c1ccc(OC)cc1`, the Potency result was “inactive”.

`CCC(=O)Nc1c(C)n[nH]c1C`: the Potency is 10 µM (active).

`CCCCNC(=O)N(O)C1N(/N=C/c2ccccc2O)C(=S)SC1(C)C` (configuration not stated): the Potency entry is “inactive”.

In the case of `CCCCN(CC(=O)Nc1cccc(S(=O)(=O)N2CCCC2)c1)Cc1nc2ccccc2c(=O)[nH]1`, the Potency entry is “inactive”.

As for `CC(C)(Oc1ccc(Cl)cc1)C(=O)OCC(=O)NCCc1ccc(S(N)(=O)=O)cc1`, the Potency result was “inactive”.

For `O=c1[nH]c2ccc(S(=O)(=O)N3CCCC3)cc2[nH]1`, the Potency result is “inactive”.

As to `CCCC[C@]12Cc3cc(OC)c(OC)cc3C(O1)C1=C(CC3(CCCCC3)OC1=O)O2`, the activity, positive = growth rescue was 5.12% [at 6.58 µM] (inactive).

As to `Cc1nc2ccccc2n1C(=O)N1CCOCC1`, the Potency entry is “inactive”.

As to `C=CCn1c(-c2sc(-c3ccccc3)nc2C)n[nH]c1=S`, the Potency result is “inactive”.

`Nc1nonc1-n1nnc(C(=O)N/N=C/c2cc(Br)ccc2O)c1CSC1=NCCS1`: the Potency was 4.47 µM (active).

For `Cn1c(=O)n(C)c2cc(CNc3ccc(N4CCOCC4)c(C(=O)O)c3)ccc21`, the Potency result is “inactive”.

For `CC(=O)c1ccc(NC(=O)C2CC(=O)Nc3nc4ccccc4n32)cc1` (configuration not stated), the Potency result was “inactive”.

Consider `CC1(c2ccc(Cl)cc2Cl)NC(=O)N(CC(=O)Nc2cccnc2Cl)C1=O` (configuration not stated), for which the Potency result was “inactive”.

`Cc1cccc(C)c1NC1=NC(=S)N(c2ccc(N(C)C)cc2)C1(C)C`: the Potency entry is “inactive”.

As to `COc1cc(C2C(C(=O)OCCC#N)=C(C)NC3=C2S(=O)(=O)c2ccccc23)cc(OC)c1OC` (configuration not stated), the Potency entry is “inactive”.

Consider `Cc1nc2ccc(C(=O)N/N=C/c3ccc(O)cc3)cc2[nH]1`, for which the Potency result was “inactive”.

Consider `CSc1nc(-c2ccco2)nn1C(=O)c1ccccc1Cl`, for which the Potency entry is “inactive”.

Take `COc1ccccc1C(=O)NN1C(=O)C2C3C=CC(O3)C2C1=O` (configuration not stated): the Potency entry is “inactive”.

On to `O=C(CSC(=S)N1CCOCC1)c1ccccc1`, for which the Potency result is “inactive”.

With `CCOC(=O)c1c(/N=C/C2C(=O)CC(C)(C)CC2=O)sc(C)c1C`, the Potency is 3.16 µM (active).

On to `COc1ccc(CC(=O)N/N=C/c2cc([N+](=O)[O-])cc(Br)c2O)cc1`, for which the Potency result was “inactive”.

Consider `COC(=O)c1ccc(NC(=O)CN(c2ccc(C)cc2)S(=O)(=O)c2c(C)n[nH]c2C)cc1`, for which the Potency entry is “inactive”.

On to `CN(CC(=O)Nc1ccc(S(=O)(=O)N2CCCC2)cc1)Cc1ccc(Cl)c(Cl)c1`, for which the Potency result was “inactive”.

As for `CCOC(=O)C1C(=O)OC2(CCCC2)C1C(=O)OCC` (configuration not stated), the Potency result is “inactive”.

`CCc1ccc(-c2nn(-c3ccccc3)cc2CSC(=N)N)cc1`: the Potency result is “inactive”.

For `COc1ccc(-c2[nH]ncc2/C=N/NC(=O)c2cc(Br)ccc2O)c(OC)c1`, the Potency entry is “inactive”.

As for `CC[C@]12c3[nH]c4cc(CCC(=O)N(C)C)ccc4c3CCN1C(=O)[C@@H](CC(=O)NCCCN(C)C)C[C@@H]2C(=O)N1CCN(C(=O)c2ccco2)CC1`, the Potency entry is “inactive”.
